EP2 antag – human EP2 receptor antagonists, primary screen, TR-FRET cAMP, C6 glioma cells. C6 glioma cells expressing human EP2; cells stimulated with saturating PGE2. inhibition, % at 25 µM. 0.52% of 260,000 active. AID 1422, 2008;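 active = percent inhibition above 40 after rounding to a whole number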;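 note: rat C6 glioma host cells with rolipram phosphodiesterase inhibitor present; the protocol text gives 20 µM as final concentration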
EP2 mod – EP2 receptor modulators, cAMP readout, primary screen, cell-based, HTRF cAMP, PGE2 stimulation | 0.83% of 260,000 active | EP2-expressing cells, cAMP HTRF FRET, PGE2 co-stimulation | induction, % at 25 µM;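 active = compounds whose cAMP rise, as percent of the full-agonist control response, exceeds 60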;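 note: rat C6 glioma line stably carrying human EP2 under a CMV promoter; the protocol text gives 20 µM as final concentration; 100% = response of wells given 1 µM PGE2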
p97 inhibitor – inhibitors of human p97 ATPase, primary screen, biochemical | inhibition, % at 8 µM | recombinant p97 ATPase, Kinase-Glo ATP luminescence, 3 h | Transitional endoplasmic reticulum ATPase (Homo sapiens), P55072 | 0.42% of 220,000 active; in the data active = inhibition above about 15%;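 note: 0% = DMSO vehicle and 100% = wells lacking enzyme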
Target sequence (P55072 whole entry, looked up): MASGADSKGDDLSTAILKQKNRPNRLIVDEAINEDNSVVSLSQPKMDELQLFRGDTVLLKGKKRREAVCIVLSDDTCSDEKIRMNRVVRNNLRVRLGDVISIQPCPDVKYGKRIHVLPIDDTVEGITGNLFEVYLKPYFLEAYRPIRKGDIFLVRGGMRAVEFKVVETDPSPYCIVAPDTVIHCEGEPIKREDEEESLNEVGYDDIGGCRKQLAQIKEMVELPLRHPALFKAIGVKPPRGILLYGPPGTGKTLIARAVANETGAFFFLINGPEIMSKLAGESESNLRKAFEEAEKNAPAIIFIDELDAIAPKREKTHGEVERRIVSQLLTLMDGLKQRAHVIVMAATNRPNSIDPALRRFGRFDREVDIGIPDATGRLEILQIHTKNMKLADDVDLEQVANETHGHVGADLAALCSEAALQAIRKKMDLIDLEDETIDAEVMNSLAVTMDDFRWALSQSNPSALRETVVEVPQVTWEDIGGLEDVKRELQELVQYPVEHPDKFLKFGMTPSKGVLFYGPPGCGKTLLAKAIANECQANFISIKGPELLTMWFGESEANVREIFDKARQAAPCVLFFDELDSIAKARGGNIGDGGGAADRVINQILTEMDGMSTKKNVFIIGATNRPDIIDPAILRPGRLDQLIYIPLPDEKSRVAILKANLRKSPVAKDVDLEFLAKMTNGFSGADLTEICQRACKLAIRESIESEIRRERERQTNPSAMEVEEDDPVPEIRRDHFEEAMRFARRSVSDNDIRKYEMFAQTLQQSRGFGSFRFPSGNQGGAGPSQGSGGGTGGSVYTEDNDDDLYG
Arbovirus inh – antivirals against arbovirus infection, primary screen, cell-based, full library, 10K replicate subset | 0.37% of 200,000 active | inhibition, % at 10 µM | arbovirus infection cell-based antiviral screen; in the data active = inhibition above about 30%
Hck Nef HTS – inhibitors of Nef-activated human Hck kinase, primary screen, biochemical, Z-Lyte FRET, 384-well, Hck-YEEI | 0.68% of 220,000 active | Recombinant Hck-YEEI plus Nef, Z-Lyte FRET kinase assay | Tyrosine-protein kinase HCK (Homo sapiens), P08631 | AID 463187, 2010 | inhibition, % at 20 µM;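 active = Hck-Nef kinase inhibition above about 50%, limit read from the data; inactive = inhibition below that limit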;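 note: 0% = DMSO with Hck plus Nef and 100% = Hck alone without Nef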
EP2 confirm – cAMP induction in EP2, EP4, beta2-AR and parental cells, confirmation, counter-screen for EP2 modulator project, cell-based, five parallel assays, C6 glioma, HEK293 | shares compounds with EP2 mod | cAMP HTRF induction; plus low (about EC15) PGE2 agonist | calls only at 20 µM (by protocol) | 47% of 1,300 active | AID 1080, 2008;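 active = cAMP induction above 50% in the main assay while under 30% in all four parallel counter assays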;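 note: rat C6 glioma cells stably expressing human EP2 receptor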
The depositor's hits bear a star; i = inactive; . = not tested or not shown; + = active, no number. Shown are actives, neighbours in structure and some others; about 2.4% of the full set was active somewhere.

SMILES	EP2 antag	EP2 mod	p97 inhibitor	Arbovirus inh	Hck Nef HTS	EP2 confirm
CCSc1nnc(-c2ccc(C)cc2)c2ccccc12	14.5	11.4	-0.8	10.2	1.3	.
CN1/C(=C\C(=O)c2cccnc2)Sc2ccccc21	2.0	-21.6	-5.0	-3.5	43.6	.
CCOC(=O)Cc1csc(NC(NC(=O)CC)(C(F)(F)F)C(F)(F)F)n1	9.8	65.2*	1.7	0.0	-0.5	i
COCCNC(=S)N1CCC(NC(=O)NC23CC4CC(CC(C4)C2)C3)CC1	7.0	-22.3	.	.	.	.
COC(=O)c1c(NC(=O)Cc2cccs2)sc2c1CCC(C)C2 (stereo unspecified)	22.1	50.8	3.9	2.3	3.4	i
CCC(C)(C)n1nnnc1C(c1ccncc1)N1CCC(Cc2ccccc2)CC1 (stereo unspecified)	2.7	79.0*	-5.4	14.7	-23.1	i
COc1ccc(OC)c(/C=C/C(=O)N2CCCc3ccccc32)c1	5.1	78.6*	-3.8	-2.5	25.1	+
CCOC(=O)c1c(NC(=O)C2C3C=CC(C3)C2C(=O)O)sc2c1CC(C)CC2 (stereo unspecified)	12.9	12.9	-6.9	-0.7	9.7	.
COCCN1CCN(C(=O)c2ncoc2-c2ccccc2)CC1	9.5	-11.1	.	.	.	.
Cc1cc(SCC(=O)Nc2cccnc2Cl)nc2ccccc12	4.4	66.7*	2.9	-7.8	21.9	i
Cc1ccc(Nc2nc(-c3cccs3)cs2)nc1	3.7	13.2	-2.7	14.0	11.8	.
N#Cc1c(-c2c(Cl)cccc2Cl)noc1/C=C/Nc1ccc(C(=O)O)cc1	5.5	68.5*	-0.9	30.0	38.9	+
CCOC(=O)c1sc(NC(=O)CN2CCCC2)c(C(=O)OCC)c1C	.	37.1	0.2	-0.5	-3.7	.
CC(C)Cc1nc2sc3c(=O)[nH]cnc3c2c2c1CCC2	4.6	73.9*	3.4	4.9	4.2	i
CCOP(=O)(c1ccccc1)c1nc(-c2ccccc2Cl)oc1N1CCCCC1 (stereo unspecified)	6.2	71.5*	-11.7	-35.0	0.7	+
Cc1cc2ncc([N+](=O)[O-])cn2n1	5.8	-1.9	.	.	.	.
CCOC(=O)c1c(NC(=O)CN(CC)CC)sc2c1CCN(C(=O)OCC)C2	9.4	71.6*	-5.1	-14.2	2.1	+
CN(Cc1ccccc1)c1nc2c(c(=O)[nH]c(=O)n2C)n1Cc1ccccc1Cl	2.6	76.8*	-7.6	1.9	-0.5	+
COc1cc(CN2C[C@@H]3CCCN3C[C@@H]2Cc2ccccc2)ccc1O	4.9	-1.9	.	.	.	.
Cn1c(=O)[nH]c(=O)c2c1nc(N1CCc3ccccc3C1)n2CCSc1ncccn1	10.5	-6.5	.	.	.	.
Cc1cc(C)c2cc(CN(Cc3ccccc3)C(=S)NCc3ccco3)c(=O)[nH]c2c1	11.8	22.4	.	.	.	.
CC(C)c1ccc(/C=N/Nc2cc(N3CCOCC3)nc(N3CCOCC3)n2)cc1	8.9	95.8*	4.7	-11.3	4.2	+
C=CCn1c(-c2csc3ccccc23)n[nH]c1=S	13.5	6.4	1.4	9.1	1.8	.
Cc1ccc(O)c(C2=Nc3ccccc3N=C(c3cccs3)C2)c1	-1.2	69.1*	3.6	20.2	3.7	i
CSc1nnc(-c2ccc(F)cc2)o1	20.5	72.0*	6.7	0.0	-0.9	i
SMILES	EP2 antag	EP2 mod	p97 inhibitor	Arbovirus inh	Hck Nef HTS	EP2 confirm
CC(=O)Nc1ccc(C(=O)Nc2nncs2)cc1	11.8	6.6	.	.	.	.
Cc1onc(-c2ccccc2)c1C(=O)N(Cc1ccco1)Cc1cccs1	8.8	97.9*	8.9	-12.5	16.2	+
Cc1ccc(C(=O)Nc2cccc(C(F)(F)F)c2)cc1Nc1ccccn1	4.6	-143.0	.	.	24.3	.
Cc1cc2cc(CN(CCc3ccccc3)Cc3nnnn3CC3CCCO3)c(=O)[nH]c2cc1C (stereo unspecified)	5.2	-19.8	.	.	.	.
Cc1[nH]n(-c2ccc(Cl)cc2)c(=O)c1C(=O)c1ccccc1	17.7	18.2	1.9	17.3	20.2	.
Cc1ccc2cc(C(c3nnnn3C3CCCCC3)N3CCN(c4ccccc4)CC3)c(=O)[nH]c2c1C (stereo unspecified)	6.9	10.8	.	.	.	.
COc1ccc(NC(=O)N(Cc2ccc(C)cc2)Cc2cc3cc(C)ccc3[nH]c2=O)cc1	0.9	-17.0	.	.	.	.
O=C(COc1ccccc1)Nc1ccccc1Oc1ccccc1	4.1	72.1*	-3.8	-12.9	4.7	+
Cc1cc(C)c(NC(=O)CSc2nc3ccccc3c(=O)n2Cc2ccco2)c(C)c1	16.8	-17.5	.	.	.	.
CCOc1ccccc1C(=O)Nc1cc(OC)ccc1OC	2.4	37.2	3.2	-8.7	-1.6	.
Cc1ccc(CNc2nc(C)nc3sc4c(c23)CCC4)cc1	3.5	32.9	1.9	7.0	1.1	.
CCOC(=O)c1cc(CC)sc1NC(=O)c1cc(OC)c(OC)c(OC)c1	10.0	67.8*	-3.5	4.0	1.4	+
CC(SC1=NCCS1)C(=O)Nc1nnc(-c2ccc(Cl)cc2)s1 (stereo unspecified)	7.8	-24.8	-3.3	11.2	0.1	.
COc1ccc2nc(NC(=O)CSc3ccc(-c4ccc5c(c4)OCCO5)nn3)sc2c1	7.1	-48.6	.	.	.	.
CCOC(=O)c1c(NC(=S)N2CCN(C)CC2)sc2c1CCN(C(=O)OCC)C2	9.0	32.2	-2.9	.	9.6	.
COc1ccc(-c2nc(NC(C)=O)sc2-c2ccc(OC)cc2)cc1	12.5	55.9	1.2	-11.4	-18.2	i
Cc1ccc(Nc2nc(CSc3nnc(-c4ccccc4C)n3C)cs2)cc1	4.2	70.8*	2.6	19.7	-0.3	+
COC(=O)c1nnn(Cc2ccccc2)c1N	8.6	10.5	-5.0	-12.6	-0.4	.
O=C1/C(=C/c2cccnc2)SC(=S)N1CCc1ccccc1	12.7	14.6	5.6	.	13.6	.
CCc1cc2cc(C)ccc2nc1SCC(=O)Nc1nc(C)cs1	6.5	-41.6	.	.	.	.
COc1ccc2[nH]c(=O)c(CN(Cc3ccco3)S(=O)(=O)c3ccccc3Cl)cc2c1	34.6	-28.7	.	.	.	.
O=C(Nc1cccc(C(F)(F)F)c1)C1CCCN(S(=O)(=O)c2cnc[nH]2)C1 (stereo unspecified)	1.2	11.0	-0.6	10.7	3.2	.
CC/C(=C\C1CCCCC1)C(NP(=O)(c1ccccc1)c1ccccc1)c1ccccc1 (stereo unspecified)	5.2	70.5*	0.3	-37.2	-1.6	+
O=C(/C=C/c1ccco1)c1ccc(Br)cc1	10.0	-31.1	.	.	.	.
COc1ccc(N=Cc2cc(Cc3ccccc3Cl)cc([N+](=O)[O-])c2O)cc1OC	3.4	71.8*	-0.1	15.3	25.2	+

Bioassay records deposited in PubChem BioAssay by several laboratories.
